Records with an inconclusive call do not appear. The source made the active and inactive calls. Unless noted, calls follow the shape of the dose curve; as a rule, active = well fitted curve in the direction sought with a large enough effect in the repeat runs; inconclusive = weak or mixed curves; inactive = no such curve, though single readings can be large; an effect the other way counts as inactive or inconclusive.
Experiments:
[1] = qHTS assay for small molecule agonists of the p53 signaling pathway (AID 651631; calls by dose curve; also: nearly all actives have a fitted effect of over 15% in size)
Procedure, shortened: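 HCT-116 cells carrying a stable p53 response element–beta-lactamase reporter were plated, rested 5 h at 37 °C, then exposed to compound in DMSO for 16 h at 37 °C; reporter activity was read as FRET substrate fluorescence after 2 h at room temperature.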

[2] = qHTS assay for small molecules that induce genotoxicity in human embryonic kidney cells expressing luciferase-tagged ATAD5 (AID 651632); also: nearly all actives have a fitted effect of over 15% in size
Procedure, shortened: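 Luminescent reporter readout, HEK293T ATAD5-luc line: 16 hr drug exposure (37C, 5% CO2) followed by Amplite, 30 min RT.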

[3] = qHTS assay for small molecule agonists of the p53 signaling pathway - cell viability (AID 651633; calls by dose curve; also: series mostly up to about 83 µM; nearly all actives have a fitted effect of over 30% in size)
Procedure, shortened: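 Viability counter-read: CellTiter-Glo luminescence (30 min, room temperature) in the same p53RE-bla plates. These plates had been exposed to compounds for 16 h at 37 C.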

[4] = qHTS assay for small molecules that induce genotoxicity in human embryonic kidney cells expressing luciferase-tagged ATAD5 - cell viability (AID 651634; calls by dose curve; also: nearly all actives have a fitted effect of over 25% in size)
Procedure, shortened: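 Viability read: CellTiter-Fluor fluorescence, 30 min at 37C. Cells: HEK293T, luciferase-tagged ATAD5. Exposure: 15.5 hr, 37C, 5% CO2, compound or DMSO vehicle.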

[5] = qHTS assay for small molecule disruptors of the mitochondrial membrane potential - cell viability (AID 720634; calls by dose curve;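 also: human HepG2 liver cancer cells; series mostly up to about 83 µM; nearly all actives have a fitted effect of over 20% in size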)
Procedure, shortened: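 HepG2, 1 hr compound, 37 C. ATP luminescence via CellTiter-Glo, 30 min RT, same well as m-MPI.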

[6] = qHTS assay for small molecule disruptors of the mitochondrial membrane potential (AID 720635)
Procedure, shortened: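 Mitochondrial membrane potential tracked with Mito-MPS dye, red aggregates (ex 540/em 590 nm) against green monomers (ex 490/em 535 nm). Compound treatment 1 hr at 37C, dye 30 min in HepG2.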

[7] = qHTS assay to test for compound auto fluorescence at 590 nm (red) in HepG2 cells (AID 720674)
Procedure, shortened: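 1 hr compound incubation on HepG2 cells, 37 C, 5% CO2; plate read ex 540 nm / em 590 nm; intensities reported as Rose Bengal sodium equivalents.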

[8] = qHTS assay to test for compound auto fluorescence at 535 nm (green) in HepG2 cells (AID 720675)
[9] = qHTS assay to test for compound auto fluorescence at 460 nm (blue) in HEK293 cells (AID 720678)
Procedure, shortened: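 HEK293 cells (2,000 per well, medium with 10% dialyzed FBS) attached for 4-5 hr at 37C, then received compound and stood overnight at 37C, 5% CO2. Blue fluorescence was read at Ex/Em 405/460 nm and expressed relative to triamterene.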

[10] = qHTS assay to test for compound auto fluorescence at 590 nm (red) in HEK293 cells (AID 720679)
Procedure, shortened: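 HEK293 cells (2,000/well, medium with 10% dialyzed FBS) attached for 4-5 hr at 37C, received 23 nL compound and were incubated overnight at 37C, 5% CO2. Red fluorescence was then read at 540/590nm Ex/Em, referenced to Rose Bengal sodium.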

[11] = qHTS assay to test for compound auto fluorescence at 535 nm (green) in HEK293 cells (AID 720680)
[12] = qHTS assay to test for compound auto fluorescence at 460 nm (blue) in HEK293 cell free culture (AID 720681)
Procedure, shortened: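 Blue fluorescence (Ex 405/Em 460 nm, triamterene-equivalent) was read immediately after pin transfer of compound or DMSO into medium (DMEM, 10% FBS) without cells.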

[13] = qHTS assay to test for compound auto fluorescence at 535 nm (green) in HEK293 cell free culture (AID 720682)
Procedure, shortened: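 Read-out: 485/535 nm fluorescence intensity, calibrated against fluorescein. Medium only (DMEM + 10% FBS, no cells); test compound or DMSO vehicle added by pintool before plate reading.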

[14] = qHTS assay to test for compound auto fluorescence at 590 nm (red) in HEK293 cell free culture (AID 720683)
Procedure, shortened: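 Red-channel autofluorescence of compounds in culture medium (DMEM, 10% FBS), no cells, measured at 540/590 nm. Rose Bengal sodium is the reference fluorophore for equivalence.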

[15] = qHTS assay to test for compound auto fluorescence at 590 nm (red) in HepG2 cell free culture (AID 720684)
Procedure, shortened: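 Plate contents were MEM with 10% FBS plus test compound or DMSO, no cells. Fluorescence was recorded with 540 nm excitation and 590 nm emission.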

[16] = qHTS assay to test for compound auto fluorescence at 460 nm (blue) in HepG2 cell free culture (AID 720685)
Procedure, shortened: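 Compound (23 nL) or DMSO pinned into cell-free MEM with 10% FBS; blue fluorescence read at 405/460 nm excitation/emission, expressed as auto-fluorescence equivalency to triamterene.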

[17] = qHTS assay to test for compound auto fluorescence at 535 nm (green) in HepG2 cell free culture (AID 720686)
[18] = qHTS assay to test for compound auto fluorescence at 460 nm (blue) in HepG2 cells (AID 720687)
Procedure, shortened: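 Blue-channel autofluorescence (Ex/Em 405/460 nm, triamterene-equivalent) was measured after 1 hr compound exposure at 37 C, 5% CO2. Cells were HepG2, plated overnight at 37 C in MEM plus 10% FBS.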

[19] = biological target: Glucocorticoid receptor (Homo sapiens) (UniProt P04150); experiment: qHTS assay to identify small molecule antagonists of the glucocorticoid receptor (GR) signaling pathway (AID 720692; active = well fitted inhibition curve with a large enough effect in the signal ratio in the repeat runs, not every such curve was filed as active; the % refers to the signal ratio)
Sequence of Glucocorticoid receptor (Homo sapiens) (P04150 whole entry, looked up): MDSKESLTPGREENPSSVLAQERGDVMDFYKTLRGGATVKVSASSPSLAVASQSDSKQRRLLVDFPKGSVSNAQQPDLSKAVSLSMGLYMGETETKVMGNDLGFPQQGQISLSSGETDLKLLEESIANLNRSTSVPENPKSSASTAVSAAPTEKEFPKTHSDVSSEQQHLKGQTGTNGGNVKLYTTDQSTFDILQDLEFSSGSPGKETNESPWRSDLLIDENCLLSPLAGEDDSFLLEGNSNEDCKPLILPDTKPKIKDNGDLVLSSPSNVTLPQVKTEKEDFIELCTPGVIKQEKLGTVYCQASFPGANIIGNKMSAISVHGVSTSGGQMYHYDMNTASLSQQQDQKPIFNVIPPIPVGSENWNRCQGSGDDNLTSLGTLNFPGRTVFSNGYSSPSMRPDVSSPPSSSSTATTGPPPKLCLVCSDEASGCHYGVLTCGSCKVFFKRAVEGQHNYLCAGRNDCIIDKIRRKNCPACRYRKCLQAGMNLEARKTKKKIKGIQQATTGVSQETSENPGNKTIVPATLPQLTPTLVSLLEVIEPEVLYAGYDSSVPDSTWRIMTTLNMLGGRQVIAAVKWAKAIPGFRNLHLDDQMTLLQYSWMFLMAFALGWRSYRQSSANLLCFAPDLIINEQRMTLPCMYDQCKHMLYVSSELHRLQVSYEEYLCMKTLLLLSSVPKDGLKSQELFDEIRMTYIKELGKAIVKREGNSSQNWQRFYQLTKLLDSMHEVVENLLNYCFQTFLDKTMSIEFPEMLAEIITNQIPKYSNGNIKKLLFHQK
Procedure, shortened: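 Inhibition of glucocorticoid signalling is measured in HeLa cells with a GRE-controlled beta-lactamase reporter; cells are co-treated with compound and 5 nM dexamethasone (final) for 18 h before FRET substrate readout.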

[20] = biological target: Glucocorticoid receptor (Homo sapiens) (UniProt P04150); experiment: qHTS assay to identify small molecule agonists of the glucocorticoid receptor (GR) signaling pathway (AID 720691; active = well fitted activation curve with a large enough effect in the signal ratio in the repeat runs, not every such curve was filed as active; the % refers to the signal ratio)
Procedure, shortened: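 qHTS in GR-bla HeLa cells: 4 h settling at 37 C/5% CO2, 18 h compound incubation at 37 C, 2 h LiveBLAzer B/G FRET substrate at room temperature, fluorescence intensity measured.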

Measured: Potency

CNC(=O)NC
inactive: [1] | [2] | [3] | [4] | [5] | [6] | [7] | [8] | [9] | [10] | [11] | [12] | [13] | [14] | [15] | [16] | [17] | [18]

COc1cc(C=O)ccc1OC(=O)C(C)C
inactive: [1] | [2] | [3] | [4] | [5] | [6] | [7] | [8] | [9] | [10] | [11] | [12] | [13] | [14] | [15] | [16] | [17] | [18] | [19]

CC(=O)OC(C)(C)Cc1ccccc1
inactive: [1] | [2] | [3] | [4] | [5] | [6] | [7] | [8] | [9] | [10] | [11] | [12] | [13] | [14] | [15] | [16] | [17] | [18]

C[C@H](CCC(=O)NCC(=O)O)[C@H]1CC[C@H]2[C@@H]3[C@H](O)C[C@@H]4C[C@H](O)CC[C@]4(C)[C@H]3C[C@H](O)[C@]12C
inactive: [1] | [2] | [3] | [4] | [5] | [6] | [7] | [8] | [9] | [10] | [11] | [12] | [13] | [14] | [15] | [16] | [17] | [18] | [20] | [19]

O=C1CC[C@H](C(=O)N2CCCCC2)N1
inactive: [1] | [2] | [3] | [4] | [5] | [6] | [7] | [8] | [9] | [10] | [11] | [12] | [13] | [14] | [15] | [16] | [17] | [18] | [20] | [19]

CCCC(C)CC (stereo unspecified)
inactive: [1] | [2] | [3] | [4] | [5] | [6] | [7] | [8] | [9] | [10] | [11] | [12] | [13] | [14] | [15] | [16] | [17] | [18]

CCCCCCCC/C=C\CCCCCCCC(=O)OC[C@@H](O)[C@H]1OC[C@H](O)[C@H]1O
inactive: [1] | [2] | [3] | [4] | [5] | [6] | [7] | [8] | [9] | [10] | [11] | [12] | [13] | [14] | [15] | [16] | [17] | [18] | [20] | [19]

CC(=O)/C=C/c1ccco1
inactive: [1] | [2] | [3] | [4] | [5] | [6] | [7] | [8] | [9] | [10] | [11] | [12] | [13] | [14] | [15] | [16] | [17] | [18]

Cc1ccccc1C(=O)N1CC/C(=N\OS(=O)(=O)O)c2ccc(Cl)cc21
inactive: [1] | [2] | [3] | [4] | [5] | [6] | [7] | [8] | [9] | [10] | [11] | [12] | [13] | [14] | [15] | [16] | [17] | [18] | [20] | [19]

Cc1cc(C)cc([N+](=O)[O-])c1
inactive: [1] | [2] | [3] | [4] | [5] | [6] | [7] | [8] | [9] | [10] | [11] | [12] | [13] | [14] | [15] | [16] | [17] | [18] | [19]

O=C(O)/C=C/c1ccccc1
inactive: [1] | [2] | [3] | [4] | [5] | [6] | [7] | [8] | [9] | [10] | [11] | [12] | [13] | [14] | [15] | [16] | [17] | [18] | [20] | [19]

O=c1[nH]c(=O)c2ccccc2o1
inactive: [1] | [2] | [3] | [4] | [5] | [6] | [7] | [8] | [9] | [10] | [11] | [12] | [13] | [14] | [15] | [16] | [17] | [18]

CCCCC(C)C(=O)O (stereo unspecified)
inactive: [1] | [2] | [3] | [4] | [5] | [6] | [7] | [8] | [9] | [10] | [11] | [12] | [13] | [14] | [15] | [16] | [17] | [18]

CO[Si](CCCS)(OC)OC
inactive: [1] | [2] | [3] | [4] | [5] | [6] | [7] | [8] | [9] | [10] | [11] | [12] | [13] | [14] | [15] | [16] | [17] | [18] | [20] | [19]

— PubChem BioAssay (Tox21)
